96 compounds from PubChem BioAssay AID1628 (Sanford-Burnham Center for Chemical Genomics, 2009) can be followed below.

The structures appear in SMILES notation. Hit rate of the full screen: of about 190,000 compounds, about 930 (0.49%) were called active.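 The calls were made as follows: active = z-score of insulin promoter reporter brightness in nuclei below -3 at 5 µM, with at least 500 cells counted; inconclusive = wells with under 500 cells, flagged as toxic or sparse; inactive = the rest.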 The list shows a part of the results. Measured potencies and affinities stand elsewhere.

The nature of the test: insulin promoter down-regulators in MIN6 cells, imaging, high-content screening, mouse beta cells (AID 1628). The settings on record: MIN6 insulin promoter GFP reporter, at 5 µM, stronger effect = lower value.
On to `CCOc1ccc2nc(C)cc(Nc3cccc([N+](=O)[O-])c3)c2c1`, for which the z-score is -3.35 (active). As to `CCn1c(C)[n+](CC)c2ccc(S(=O)(=O)N(C)C)cc21`, the z-score is -3.4 (active).

As for `OC(CNCC1CCCO1)COc1ccc(OCC(O)CNCC2CCCO2)cc1` (stereo unspecified), the z-score was 1.04 (inactive). As to `Cc1nn(Cc2ccccc2Cl)c2sc(C(=O)NCCCn3ccnc3)cc12`, the z-score is -4.53 (active).

With `CCOc1ccc2[nH]c(=O)c(CN(Cc3cccs3)C(CC)c3nnnn3C(C)(C)CC)cc2c1` (stereo unspecified), the z-score was -3.01 (active). In the case of `CCCS(=O)(=O)N1CCC(C(=O)N2CCOCC2)CC1`, the z-score was 4.02 (inactive). To `COc1ccc(-n2c(SCC(=O)Nc3cccc4ccccc34)nc(O)cc2=O)cc1` belongs -6.42 (active); to `COc1ccc(Cc2nnc(NC(=O)Cc3cccs3)s2)cc1`, 3.48 (inactive).

For the compound `Cc1cc(OCC(=O)NCc2cccnc2)ccc1[N+](=O)[O-]`, the z-score was -4.17 (active). Then `COc1ccc(N=C2NC(=O)S/C2=C\c2ccc(N(C)C)cc2)cc1`, with 3.4 (inactive); and `N#C/C(C(=O)c1ccccc1)=C1/SC=C(N)N1c1ccccc1`, with 5.96 (inactive). As for `CCCN1C(=O)/C(=C/c2c(NCCCOC(C)C)nc3c(C)cccn3c2=O)SC1=S`, the z-score is 11.2 (inactive). To `CCOC(=O)C1CCN(S(=O)(=O)c2ccc3c(c2)CCCN3C(C)=O)CC1` belongs -4.86 (active); to `CCCN1C=CC(=C/C=C(\C#N)C(=O)OCC)C=C1`, 3.98 (inactive). For `CCOC(=O)C1C(=O)C=C(c2cccc(NS(C)(=O)=O)c2)CC1c1ccco1` (stereo unspecified), the z-score was -3.47 (active). Then `Cc1ccc(S(=O)(=O)c2cccc(S(=O)(=O)N3CCCC3)c2)cc1S(=O)(=O)N1CCCC1`, with 3.05 (inactive); and `COc1cccc(N2CCN(c3ncnc4c3[nH]c3ccc(F)cc34)CC2C)c1` (stereo unspecified), with -3.69 (active); and `CC(=O)OC(C(=O)NCc1ccc(F)cc1)c1ccccn1` (stereo unspecified), with 3.91 (inactive). Consider `CCCCCCN1C=CC(=C/C=C(\C#N)C(=O)OCC)C=C1`, for which the z-score was 16.6 (inactive).

In the case of `Cc1csc(SCC(=O)Nc2ccc(S(=O)(=O)N3CCCC3)cc2)n1`, the z-score is 0.21 (inactive).

With `COc1cccc(/C=N/n2c(=O)[nH]c3ccccc32)c1OC`, the z-score was -4.61 (active). In the case of `CCN(CC)CCCNc1nc2cc(OC)c(OC)cc2c2nc(-c3cccnc3)nn12`, the z-score is -3.38 (active). Then `CCCN(CCC)c1ccc(/C=C/c2ccc3cc(OCC)ccc3n2)cc1`, with 5.3 (inactive); and `CCN(CC)C(=O)c1sc2nc(-c3cccs3)cc(-c3cccs3)c2c1N`, with 4.15 (inactive); and `CCCOc1ccc2ccccc2c1/C=N/n1c(C)nnc1-n1nc(C)cc1C`, with -4.98 (active). Then `CCCN1C(=O)/C(=C\C=C2\N(CC)c3ccccc3C2(C)C)SC1=S`, with 17.2 (inactive); and `CCN(CC)C(=O)c1sc(NC(=O)c2ccncc2)c(C(=O)OC)c1C`, with -4.37 (active); and `CNC(=O)C1CC(=O)N/C(=N/N=C(\C)c2cccs2)S1` (stereo unspecified), with 3.72 (inactive).

`C=CCn1c(-c2csc(-c3ccc(OC)c(OC)c3)n2)n[nH]c1=S`: the z-score is -3.05 (active).

In the case of `COc1cccc(C2C3CN(C)CC=C3C(C#N)=C(N)C2(C#N)C#N)c1OC` (stereo unspecified), the z-score was 13.7 (inactive). Then `CC(C)=CCc1c2c(c3occ(-c4ccc(O)cc4)c(=O)c3c1O)C=CC(C)(C)O2`, with -0.49 (inactive).

As to `Cc1cc(N2CCCC2)ccc1/C=C1\NC(=S)N(C)C1=O`, the z-score is 10.4 (inactive). `CCCCC1=CC2=C(c3ccco3)C(=O)C(C)(OC(=O)c3ccc(OC)cc3)C(=O)C2=CN1CC(C)C` (stereo unspecified): the z-score was 4.34 (inactive). Turning to `COc1ccc(NC2=Nc3ccccc3N3C2=Nc2c(c(C)nn2-c2ccc(C)cc2)C3c2cccnc2)cc1` (stereo unspecified), the z-score was 3.08 (inactive). Then `O=S(=O)(Cc1ccc(Cl)cc1)c1ccccc1-c1nnc(-c2ccccc2)o1`, with 13.8 (inactive). Then `O=C(Nc1ccc(Cl)cn1)c1ccc([N+](=O)[O-])o1`, with -3.08 (active); and `CC(C)Cn1c(N)c(C(=O)COC(=O)c2ccc3c(c2)OCCO3)c(=O)n(C)c1=O`, with -4.98 (active); and `CC(=O)Oc1ccc(OC(C)=O)c(SCCCCCCl)c1`, with -3.45 (active).

For `CC(=O)Nc1nc(-c2ccc(Br)s2)cs1`, the z-score is 5.02 (inactive).

Consider `COc1cc(/C=C/C(=O)c2ccccc2O)cc(OC)c1OC`, for which the z-score was -0.68 (inactive).

In the case of `COC(=O)c1[nH]c2ccc(F)cc2c1NC(=O)CCN1CCN(Cc2ccc3c(c2)OCO3)CC1`, the z-score is -3.4 (active). To `CC1CCCCC1NC(=O)COC(=O)c1c2c(nc3ccccc13)/C(=C/c1ccco1)CC2` (stereo unspecified) belongs 7.1 (inactive); to `COc1ccc(Cn2c(=O)sc3ccccc32)cc1OC`, -3.63 (active); to `Cc1ccc(C(=O)Nc2ccccc2C(=O)NCc2ccco2)cc1S(=O)(=O)N1CCCCC1`, -3.27 (active). Then `O=S(=O)(c1ccc(OCC(O)CN2CCN(c3ccc(F)cc3)CC2)cc1)N1CCOCC1` (stereo unspecified), with -4.17 (active); and `CN(C)S(=O)(=O)c1ccc(NC(=O)C2COc3ccccc3O2)cc1` (stereo unspecified), with 2 (inactive). To `CC1CCCN(c2nc3c(c(=O)n(C)c(=O)n3C)n2CCSc2nc3ccccc3s2)C1` (stereo unspecified) belongs 3.19 (inactive); to `COc1cccc(OC)c1OCCN(C)C`, 3.98 (inactive); to `CC(=O)Nc1cccc(C(=O)/C=C/c2ccc(N(C)C)cc2)c1`, 12.5 (inactive). Regarding `Cc1ccc(/C(N)=N/OC(=O)c2ccc(F)cc2)cc1`, the z-score is -4.16 (active). To `O=c1ccnc(Nc2ccc3c(c2)OCCO3)[nH]1` belongs 3.66 (inactive); to `O=C(c1ccc2c(c1)OCO2)N1CCN(c2ccccn2)CC1`, -5.54 (active). Then `COc1ccc(Cl)cc1NC(=O)CN1CCC(n2nnc3cc(C)ccc32)CC1`, with -4.05 (active). For the compound `CC(C)N1CC=C2C(C#N)=C(N)C(C#N)(C#N)C(c3ccccc3)C2C1` (stereo unspecified), the z-score is 5.63 (inactive).

As for `Cc1c(Cl)cccc1NC(=O)CN1CCN(CCN=CC2=C(O)CC(c3ccccc3)CC2=O)CC1` (stereo unspecified), the z-score is 2.18 (inactive).

Consider `CCN1/C(=C/c2ccc3cc(C)ccc3[n+]2CC)Sc2ccccc21`, for which the z-score is 16.5 (inactive).

As for `Cc1cc(NC(=O)/C(C#N)=C/c2ccc(-c3ccc(SC(F)F)cc3)o2)n(-c2ccccc2)n1`, the z-score was 3.43 (inactive). Then `OC1(c2cn(Cc3ccccc3)nn2)CCCCC1`, with 5.88 (inactive); and `CC(OC(=O)c1ccc(S(=O)(=O)NCc2ccco2)cc1)C(=O)Nc1ncc(Cl)cc1Cl` (stereo unspecified), with -5.26 (active). To `NS(=O)(=O)c1cccc2cccnc12` belongs 5.52 (inactive); to `Cc1csc(NC(=O)CN(C)S(=O)(=O)c2cccc3cccnc23)n1`, 3.05 (inactive); to `N#C/C(=C/c1ccc(-c2ccccc2)o1)c1nc(-c2cccs2)cs1`, 14.7 (inactive).

Turning to `COc1cccc(NC(=O)N2CCN(c3nnnn3-c3ccccc3)CC2)c1`, the z-score was 3.09 (inactive).

`COc1cc(N2CCCC2)c(OC)cc1/C=C(/C#N)c1cccc(Br)c1`: the z-score was 15.4 (inactive).

`Nc1nc(N2CCN(C(=O)c3ccco3)CC2)nc2ccc(Br)cc12`: the z-score was -3.6 (active). Regarding `CCn1c(SCC(=O)N2CCCC2)nnc1-c1ccc(N)cc1`, the z-score was 1.98 (inactive). To `CCc1ccc(NC(=S)Nc2ccc3cn[nH]c3c2)cc1` belongs -5.26 (active); to `O=C(Cc1nc(-c2ccc([N+](=O)[O-])cc2)cs1)Nc1ccccc1`, 8.58 (inactive); to `CCOC(=O)N1CCC(N2CCN(S(=O)(=O)c3ccc4ccccc4c3)CC2)CC1`, -4.2 (active). On to `C/C(=N\S(=O)(=O)c1ccc(C)cc1)N1CCN(S(=O)(=O)c2ccccc2)C1`, for which the z-score is 3.52 (inactive). With `CCC(C)(C)n1nnnc1CN(Cc1ccco1)Cc1cc2cc3c(cc2[nH]c1=O)OCO3`, the z-score is -2.22 (inactive).

Turning to `COc1ccc(C2C(C(C)=O)=C(C)N=c3s/c(=C\c4cc(C)n(C)c4C)c(=O)n32)c(OC)c1` (stereo unspecified), the z-score was 8.76 (inactive). To `CCN(CC)c1ccc(/C=C/c2cc(-c3ccccc3)c3ccccc3n2)cc1` belongs 15.3 (inactive). On to `Cc1ccc(Nc2nc(N3CCOCC3)c3ccccc3n2)cc1`, for which the z-score is -3.61 (active).

As for `CN1/C(=C\C=C(/C#N)C(=O)Nc2ccc(Cl)cc2)C(C)(C)c2ccccc21`, the z-score is 8.8 (inactive).

Consider `CCN1CCN(c2cc(C)c3cc(NC(=O)Cc4ccccc4OC)ccc3n2)CC1`, for which the z-score was -4.89 (active).

For `COc1ccccc1N1CCN(c2cc(C)nc3nc(C)nn23)CC1`, the z-score is 1.58 (inactive).

As for `Cn1c(/C(C#N)=C/c2ccc(-c3ccc(S(N)(=O)=O)cc3)o2)nc2ccccc21`, the z-score was 4.53 (inactive). To `NC(=O)c1ccc(N2CCN(c3ccc(O)cc3)CC2)c([N+](=O)[O-])c1` belongs -3.43 (active); to `COc1ccccc1NS(=O)(=O)c1cc([N+](=O)[O-])ccc1N/N=C/c1sc(N2CCOCC2)nc1-c1ccccc1`, 4.89 (inactive). Consider `CN(C)c1ccc(/C=C(\C#N)C(=O)Nc2nc3c(s2)CCN(Cc2ccccc2)C3)cc1`, for which the z-score was 15.1 (inactive). Take `Cn1ncc2c1ncn1nc(CCc3ccccc3)nc21`: the z-score is 3.58 (inactive). Regarding `O=C(Nc1ccccc1)c1ccccc1NS(=O)(=O)c1ccc(Cl)s1`, the z-score is -3.51 (active).

Turning to `Cc1ccc(S(=O)(=O)/N=c2\ccc(Cl)cn2C(F)F)cc1`, the z-score was 2.64 (inactive). Turning to `O=c1c2cccc3c(N4CCOCC4)ccc(c32)c2nc3ccccc3n12`, the z-score was 9.75 (inactive). To `Cc1ccnc(N/C=C(\C#N)c2nc(-c3cccc(Br)c3)cs2)c1` belongs 7.83 (inactive); to `CCN(CC)CCN1C(=O)c2oc3ccccc3c(=O)c2C1c1ccccc1` (stereo unspecified), 3.66 (inactive). Regarding `CCN(CC)c1ccc(/C=C(\C#N)C(=O)c2ccc(Br)cc2)cc1`, the z-score was 3.66 (inactive). To `Cc1nn(-c2ccccc2)c(N2CCCC2)c1/C=N/n1cnc2scc(-c3ccccc3)c2c1=O` belongs -3.26 (active). To `CNC(=O)c1ccc(-c2sc3nc(N4CCOCC4)c4c(c3c2N)CC(C)(C)OC4)o1` belongs 3.23 (inactive). To `c1ccc2c(c1)[nH]c1c(N3CCC4(CC3)OCCO4)ncnc12` belongs -4.74 (active); to `Cc1cccc2sc(NC(=O)C3CCCN(S(=O)(=O)c4cccc5nonc45)C3)nc12` (stereo unspecified), 6.61 (inactive). Take `CC[n+]1c(/C=C/C=C/N(C(C)=O)c2ccccc2)sc2cc(OC)ccc21`: the z-score is 17.2 (inactive). `CCCCN(C)C1=CC2=CC(=C(C#N)C#N)CCC2CC1` (stereo unspecified): the z-score is 16 (inactive). With `COc1ccc(C(=O)Nn2cnnc2)cc1OC`, the z-score is 4.36 (inactive). For the compound `CC(C)(C)c1ccc(Cn2c(=N)n(CC(O)c3ccco3)c3ccccc32)cc1` (stereo unspecified), the z-score was -5.45 (active).
